This is part of a sample that, as a whole, favours compounds with a hit. Of some 83,000 tested, about 20% had one in any assay.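 Assay: single dose, 48 h. Readout: percent growth (0 = no net growth; negative = cell death). Active: <10.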 A number with no mark means an inactive call. Calls of active or inactive are those of the source.

Common to all, as to test: NCI-60 one-dose screen, 48 h (100 = growth as untreated, 0 = no growth, -100 = all killed)
Common to all, as to settings: 10 µM unless noted

Assay [1] has as its system NCI-H23 lung.
Assay [2] concerns NCI-H226 lung.
For assay [3], the system named is NCI-H322M lung.
The subject of assay [4] is HOP-62 NSCLC.
Assay [5] relates to NCI-H460 lung.
In assay [6] the test system is HOP-92 NSCLC.
For assay [7], the system named is NCI-H522 lung.
Assay [8] relates to A549/ATCC NSCLC.
The subject of assay [9] is 786-0 renal.
The subject of assay [10] is COLO 205 colon.
Assay [11] relates to DU-145 prostate.
In assay [12] the test system is K-562 leukemia.
In assay [13] the test system is MALME-3M melanoma.
For assay [14], the system named is MDA-MB-231 breast.
The subject of assay [15] is RXF 393 renal.
In assay [16] the test system is SF-268 CNS.
The test system of assay [17] is SF-295 CNS.
Assay [18] has as its system SF-539 CNS.
For assay [19], the system named is UACC-257 melanoma.
Assay [20] concerns M14 melanoma.

As for `O=S(=O)(c1ccc(N/N=C\c2ccccc2)cc1)c1ccc(N/N=C/c2ccccc2)cc1`, the growth is 43.6% in [1]; 83.3% in assay [2]; 80% in assay [3]; 46.6% in assay [4]; 40.4% in assay [5]; 8.56% (active) in assay [6]. Also, the growth in assay [7] is 60%; in [8], 60%; in [9], 83.4%; in assay [10], 88.9%; in assay [11], 69%; in assay [12] it was 79.9%. Besides, the growth in assay [13] is 55.4%; in assay [14], 49.4%; in [15], 72.8%; in assay [16], 75.1%; in assay [17], 58.2%; in [18] it was 65.9%. The growth in [19] was 80.5%; in [20], 76.7%.
In the case of `COc1cc(NCCCN(CC(C)C)CC(C)C)c2ncccc2c1`, the growth is 72.9% in assay [1]; 97.8% in [2]; 108% in [3]; 87.6% in [4]; 95.2% in assay [5]; 84.2% in assay [6]. The growth in assay [7] is 73.2%; in assay [8] it was 80.7%; in assay [9], 90.7%; in [10], 90.2%; in [11] it was 106%; in assay [12], 110%. In addition, the growth in assay [13] was 102%; in assay [14] it was 88.7%; in [16], 89.5%; in [17], 89.4%; in [18] it was 102%; in assay [19], 90.9%. Further, the growth in assay [20] is 91.4%.
In the case of `C=C1C(=O)O[C@H]2[C@H]1CC/C(COC(=O)NCCc1c[nH]c3ccc(Cl)cc13)=C\CC[C@@]1(C)O[C@@H]21`, the growth is 13.8% in [1]; 30.7% in assay [2]; 81.6% in assay [3]; 64.6% in assay [4]; 17.5% in assay [5]; -71% (active) in assay [6]. For the same molecule, the growth in assay [7] is -80.1% (active); in [8], 56.5%; in assay [9], -78.7% (active); in assay [10], -70.9% (active); in [11] it was -87.8% (active); in assay [12], -13.2% (active). The growth in assay [13] was -84.4% (active); in assay [14] it was -70.5% (active); in [15] it was -93.6% (active); in assay [16], -71% (active); in [17], 75.4%; in assay [18], -63.8% (active). Besides, the growth in assay [19] is -11.6% (active); in assay [20], -54.8% (active).
Regarding `CC(C)Sc1nc(NN)c(C#N)c(-c2ccccc2)n1`, the growth in assay [1] was 100%; in assay [2], 100%; in assay [3], 91.1%; in [4], 102%; in assay [5], 98.6%; in assay [6], 83.5%. Further, the growth in [7] was 94.7%; in assay [8] it was 102%; in assay [9], 97.8%; in [10], 114%; in [11], 108%; in assay [12], 101%. The growth is 95.7% in [13]; 99.3% in assay [14]; 100% in [16]; 98.7% in assay [17]; 89.9% in [18]; 102% in assay [19]. In addition, in assay [20], the growth was 108%.
As for `C=C(C)[C@@H]1CC[C@]2(C(=O)O)CC[C@]3(C)[C@H](CC[C@@H]4[C@@]5(C)C[C@@H](CC#Cc6ccc(Br)cc6)C(=O)C(C)(C)[C@@H]5CC[C@]43C)[C@@H]12`, the growth was 31.2% in assay [1]; 17.3% in assay [2]; 65.7% in [3]; 52.3% in assay [4]; 42.3% in [5]; 65.8% in assay [6]. The growth in assay [7] was 17.3%; in assay [8], 33.1%; in [9], 63.1%; in assay [10], 69.1%; in assay [11], 40%; in assay [12], 42.8%. Besides, the growth in assay [13] is -19.9% (active); in [14], 0.351% (active); in assay [15] it was 52.6%; in assay [16], 72.1%; in assay [17], 58.9%; in [18], 61.1%. In addition, the growth in assay [19] was 52.7%; in [20], 5.57% (active).
In the case of `COC(=O)N[C@H]1CCc2cc(OC)c(OC)c(OC)c2-c2ccc(SC)c(=O)cc21`, the growth in assay [1] was 23.3%; in [2] it was -3.52% (active); in [3] it was 29.8%; in assay [4] it was 23.4%; in assay [5], 2.04% (active); in assay [6], 15.2%. Moreover, the growth in assay [7] is -17.9% (active); in [8], 13.6%; in assay [9], 14.1%; in assay [10] it was -18.6% (active); in [11], 1.4% (active); in assay [12] it was 9.06% (active). Further, the growth in assay [13] was 37.3%; in assay [14] it was -22.3% (active); in assay [15], 22.5%; in assay [16], 15.9%; in assay [17], 7.65% (active); in [18] it was -27.6% (active). Moreover, the growth is 59.4% in assay [19] and 3.18% (active) in assay [20].
On to `COc1cc(NCC(O)CN(CC(C)C)CC(C)C)c2nc(C)ccc2c1` (configuration not stated), for which the growth in [1] is 85.6%; in [2], 88.5%; in assay [3] it was 107%; in [4], 67.7%; in [5] it was 96.5%; in assay [6], 98.6%. Also, the growth in assay [7] is 68.2%; in assay [8] it was 67.3%; in assay [9] it was 90.7%; in assay [10], 66.3%; in assay [11], 97.9%; in assay [12], 78.4%. In addition, the growth in assay [13] is 119%; in assay [14], 55.9%; in assay [16], 78.9%; in assay [17] it was 100%; in assay [18], 108%; in assay [19], 54.1%. The growth in assay [20] is 88.6%.

The values are drawn from PubChem BioAssay (NCI).
